In ChEMBL document CHEMBL1157539, “Thousands of chemical starting points for antimalarial lead identification” (Nature, 2010) one finds Inhibition data, which are given here for 30 compounds.

Each structure is given as a SMILES string.

Holding throughout (type): functional
Experiment [1] concerns Plasmodium falciparum. As to the kind of experiment: GSK_TCMDC: Inhibition of Plasmodium falciparum 3D7 in whole red blood cells, using parasite LDH activity as an index of growth. Test compounds present at 2uM.
Experiment [2] has as its system Plasmodium falciparum. The experiment in a line: GSK_TCMDC: Inhibition of Plasmodium falciparum Dd2 in whole red blood cells, using parasite LDH activity as an index of growth. Test compounds present at 2uM.
The next experiment deals with HepG2. As to the kind of experiment: GSK_TCMDC: Percent inhibition of human HepG2 cell line. Test compounds present at 10uM.

For the compound `C=CCOc1ccc(CNC2CCN(Cc3ccccc3)CC2)cc1Br.O=C(O)C(=O)O`, the Inhibition amounted to 92% in the experiment with Plasmodium falciparum [1], 8% with Plasmodium falciparum [2] and 9% with HepG2.
Regarding `CS(=O)(=O)c1ccc(CCNCc2ccc(-c3ccc(CN(C(=O)C4CCCC4)C4CCN(Cc5ccccc5)CC4)cc3)nc2)cc1.O=C(O)C(F)(F)F`, the Inhibition turned out to be 91% in the experiment on Plasmodium falciparum [1], 20% in the experiment on Plasmodium falciparum [2] and 24% in the experiment with HepG2.
For `CC(C)Oc1cccc(-c2ccc(C(=O)NCC3CCCN(Cc4cccc(C(F)(F)F)c4)C3)s2)c1.O=C(O)C(F)(F)F` (stereo not given), in that order: 91%, 28% and 10%.
On to `COc1ccc(CNC(=N)Nc2nc(-c3ccc(OCCCn4ccnc4)cc3)cs2)cc1.Cl`, for which the Inhibition in the experiment on Plasmodium falciparum [1] amounted to 100%; in the experiment on Plasmodium falciparum [2], 67%; in the experiment with HepG2, 15%.
For `COc1ccc(N2C(=O)c3c(c4ccccc4n3C)C2c2ccccc2O)cc1` (stereo not given), in that order: 96%, 91% and 32%.
For the compound `CO/C(=C\C=C\c1cc2cc(Cl)c(Cl)cc2[nH]1)C(=O)Nc1ccc(NCCN(C)C)nc1.Cl`, the figures for the Inhibition in the experiment with Plasmodium falciparum [1], with Plasmodium falciparum [2] and with HepG2 were 93%, 56% and 27%, respectively.
The matching figures for `Cl.c1ccc(Oc2cccc(Nc3ccnc4ccccc34)c2)cc1`: 95%, 14% and 48%.
The matching figures for `Cc1ccc(NC(=O)c2ccc(Cl)cc2)cc1-c1ccc(C(=O)Nc2ccncc2)cc1`: 98%, 5% and 36%.
For `Cc1cccc2nc(-c3cccc(-c4ccc(CNCc5cccc(N)c5)cc4)c3)[nH]c12.O=C(O)C(F)(F)F`, in that order: 100%, 93% and 19%.
Regarding `Br.COc1cccc(OC)c1OCCCON1C(=N)N=C(N)NC1(C)C`, the Inhibition worked out at 95% with Plasmodium falciparum [1], 96% with Plasmodium falciparum [2] and 53% with HepG2.
The matching figures for `O=C(Nc1cn(-c2ccc(OCc3cccc(F)c3)c(Cl)c2)c2ncncc12)c1ccncc1`: 100%, 81% and 13%.
On to `CCNc1cc(C(=O)N[C@@H](Cc2ccccc2)[C@H](O)CNC(C)(C)Cc2cccc(OC)c2)cc(N2CCCC2=O)c1.O=CO`, for which the Inhibition in the experiment on Plasmodium falciparum [1] was determined as 99%; in the experiment with Plasmodium falciparum [2], 97%; with HepG2, 7%.
On to `COc1ccc(Cc2c(C)nc3nc(N)nc(N)c3c2C)cc1.Cl`, for which the values for the Inhibition in the experiment on Plasmodium falciparum [1], with Plasmodium falciparum [2] and in the experiment on HepG2 were 93%, 2% and 61%, respectively.
Turning to `CCC(C)c1ccc(Nc2nc(C)cc(N(CC)CCCN3CCCCC3)n2)cc1.O=C(O)C(F)(F)F` (stereo not given), the Inhibition with Plasmodium falciparum [1] stood at 100%; in the experiment with Plasmodium falciparum [2], 83%; with HepG2 it was 55%.
For the compound `CCCc1cc(Cc2cnc(N)nc2N)cc(CCC)c1OCCCCC(=O)OC`, the Inhibition is 94% in the experiment with Plasmodium falciparum [1], 0% in the experiment on Plasmodium falciparum [2] and 0% in the experiment on HepG2.
Turning to `O=C(Nc1cc(Cl)ccc1Cl)N[C@H]1CCN(CCCCCNC(=O)C2CC2c2ccc(Cl)c(Cl)c2)C1` (stereo not given in full), the Inhibition was 97% with Plasmodium falciparum [1], 1% in the experiment on Plasmodium falciparum [2] and 49% with HepG2.
For `Cl.N=C1N=C(N)NCN1OCc1ccc(Cl)c(Cl)c1`, in that order: 95%, 4% and 14%.
In the case of `CC1CC(C)CN(S(=O)(=O)c2cc(C(=O)Nc3cccc([N+](=O)[O-])c3)ccc2Br)C1` (stereo not given), the Inhibition in the experiment with Plasmodium falciparum [1] was found to be 100%; in the experiment with Plasmodium falciparum [2] it was 68%; in the experiment with HepG2 it was 1%.
Regarding `COc1ccccc1NC(=O)Nc1cccc(-c2cccc(-c3nc4cc(C(F)(F)F)ccc4[nH]3)c2)c1`, the Inhibition with Plasmodium falciparum [1] is reported as 100%; in the experiment on Plasmodium falciparum [2] it was 97%; in the experiment on HepG2, 21%.
Turning to `NS(=O)(=O)CCc1cccc(Nc2nccc(-c3c(-c4cccc(NC(=O)c5c(F)cccc5F)c4)nn4ccccc34)n2)c1`, the Inhibition in the experiment with Plasmodium falciparum [1] is 98%; with Plasmodium falciparum [2] it was 97%; in the experiment on HepG2, 84%.
As for `Cl.O=S(=O)(Nc1cc2c(cc1OCc1ccccc1)CCN(C1CCC1)CC2)c1ccc(-c2ccc(Cl)cc2)cc1`, the Inhibition in the experiment on Plasmodium falciparum [1] is reported as 92%; in the experiment on Plasmodium falciparum [2] it was 12%; with HepG2, 18%.
For `N=C(N)NN=CC(=O)Nc1cccc(C(F)(F)F)c1.O=S(=O)(O)O`, in that order: 99%, 25% and 21%.
In the case of `CC(C)NCC(=O)Nc1cccc(C(=O)Nc2cccc(C(F)(F)F)c2)c1`, the Inhibition in the experiment on Plasmodium falciparum [1] is listed as 97%; in the experiment with Plasmodium falciparum [2], 89%; in the experiment on HepG2, 6%.
As to `CCNc1cc(C(=O)N[C@@H](Cc2ccccc2)[C@H](O)CNC2CC3CCC2C3)cc(N2CCCCS2(=O)=O)c1.Cl` (stereo not given in full), the Inhibition stood at 99% in the experiment on Plasmodium falciparum [1], 73% in the experiment with Plasmodium falciparum [2] and 0% with HepG2.
Turning to `Cc1noc(C)c1-c1cccc(CNCc2cccc(-c3ccc(-c4nc5cc(C(F)(F)F)ccc5[nH]4)s3)c2)c1.O=C(O)C(F)(F)F`, the Inhibition in the experiment with Plasmodium falciparum [1] was determined as 100%; in the experiment with Plasmodium falciparum [2], 95%; in the experiment with HepG2, 23%.
On to `CCNc1cc(C(=O)N[C@@H](Cc2ccccc2)[C@H](O)CNCCC(C)(C)C)c(F)c(N2CCCCS2(=O)=O)c1.O=CO`, for which the Inhibition with Plasmodium falciparum [1] came to 98%; in the experiment with Plasmodium falciparum [2], 93%; in the experiment on HepG2, 2%.
The matching figures for `Cc1cc(C(=O)NC2CCN(Cc3ccccc3)CC2)ccc1-c1nc2ccc(C(F)(F)F)cc2[nH]1`: 95%, 2% and 19%.
The matching figures for `Cc1cc(=NN=Cc2ccc(F)cc2)c2ccc(C(F)(F)F)cc2[nH]1`: 95%, 24% and 4%.
On to `CC(C)(C)c1ccc(OCC(=O)NC2CCN(c3ccnc4cc(Cl)ccc34)C2)cc1.O=C(O)C(F)(F)F` (stereo not given), for which the Inhibition in the experiment with Plasmodium falciparum [1] was 98%; with Plasmodium falciparum [2], 100%; with HepG2, 17%.
For `Cc1ccc(C(=O)Nc2ccc(C)c(OC3CCN(CCC(C)C)C3)c2)cc1.O=C(O)C(F)(F)F` (stereo not given), in that order: 99%, 53% and 6%.
